# Compound activity (PubChem)
# AMA1-RON2 inh – disrupts binding of P. falciparum AMA1 to RON2; AlphaScreen AMA1-biotinylated RON2 peptide binding; Potency, µM (titrated, usually from 58.2 µM), usual class: inhibitors; hit rate 0.2% among 360,000; further: nearly all actives have a fitted effect of over 45% in size
#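 AMA1 (3D7) with his tag at 25 nM final met compounds first, then biotinylated RON2 peptide at 25 nM; detection used donor plus acceptor beads, 10 µg/mL apiece, read by AlphaScreen after 30 min at room temperature.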
# TbPYK inhibitor – T. brucei pyruvate kinase inhibition; hit rate 0.12% among 410,000; TbPYK enzyme, Kinase-Glo Plus ATP luminescence, 45 min; Potency, µM (highest dose often 76.8 µM), actives largely listed as inhibitors; further: nearly all actives have a fitted effect of over 50% in size
#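 In this concentration-response screen, enzyme-free wells defined baseline while DMSO plates tracked drift. Each reaction combined TbPYK, substrate, compound and 130 uM ADP for 45 min at room temperature. Kinase-Glo Plus luminescence gave the signal.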
# RE007 growth inh – less growth of the S. pombe RE007 Vpr strain | hit rate 0.21% among 360,000 | S. pombe RE007 Vpr strain, BacTiter-Glo ATP luminescence, 24 h | Potency, µM (top dose mostly 92.2 µM), most hits filed as inhibitors | AID 651644; active means well fitted falling curve with a large enough effect; inconclusive means small, poorly fitted or top-dose-only effect; inactive means no such curve, though single readings can be large or run the other way; further: nearly all actives have a fitted effect of over 50% in size
#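 Fission yeast RE007 carrying one integrated HIV-1 vpr copy, seeded at OD 0.01 in PMG+AL medium with 23 nL pinned compound. Grown 24 h at 30 degrees; viability read by BacTiter-Glo luminescence after 5 min.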
# LmPK inhibitor – inhibitors of Leishmania mexicana pyruvate kinase; Q27686; purified LmPK, Kinase-Glo ATP luminescence, 1 h; Potency, µM (highest dose often 57.5 µM), usual class: inhibitors; hit rate 0.37% among 290,000; AID 1721
# Target sequence (Q27686 whole entry, looked up): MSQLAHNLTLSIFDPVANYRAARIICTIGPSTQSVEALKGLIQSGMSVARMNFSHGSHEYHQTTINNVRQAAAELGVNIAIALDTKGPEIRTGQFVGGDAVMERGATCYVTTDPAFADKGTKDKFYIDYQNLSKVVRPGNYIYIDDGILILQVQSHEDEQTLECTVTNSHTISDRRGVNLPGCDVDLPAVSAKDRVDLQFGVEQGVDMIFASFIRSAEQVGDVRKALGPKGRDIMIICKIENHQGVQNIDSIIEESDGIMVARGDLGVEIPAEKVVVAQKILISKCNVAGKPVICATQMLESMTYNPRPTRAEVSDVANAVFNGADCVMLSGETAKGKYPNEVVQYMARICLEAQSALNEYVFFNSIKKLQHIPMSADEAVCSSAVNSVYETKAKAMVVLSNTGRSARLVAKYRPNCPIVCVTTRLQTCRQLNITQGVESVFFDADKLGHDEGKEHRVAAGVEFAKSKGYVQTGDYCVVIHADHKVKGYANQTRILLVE
#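 0.1 nM LmPK, 0.5 mM PEP, 0.1 mM ADP; 50 mM imidazole pH 7.2, 7 mM MgCl2, 50 mM KCl; 1 h RT. Kinase-Glo luminescence readout, normalized to no-enzyme (full inhibition) and uninhibited wells.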
# Sm TGR block – blocks Schistosoma mansoni thioredoxin glutathione reductase. Q962Y6. purified TGR, DTNB reduction, TNB absorbance 405 nm. Potency, µM (titrated, usually from 114 µM), usual class: inhibitors. hit rate 3% among 360,000. AID 485364; further: nearly all actives have a fitted effect of over 60% in size
#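 TGR 20 nM + NADPH 100 uM (dispensed conc.), cpd preinc 15 min RT; start with NADPH (500 uM addition) then DTNB (15 mM addition). Kinetic TNB absorbance, 405 nm filter. Four-parameter Hill fit across titration.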
# Numbers stand for hits; – = inactive; ? = inconclusive; · = not tested or not shown; ! = not active in a repeat; [ ] = remark or other dose. The list is not random: actives were taken first. Their share in the collection is about 3.2%. Unless noted, the call rests on the fitted dose curve; in most records, active means well fitted curve in the direction sought with a large enough effect; inconclusive means small, poorly fitted or top-dose-only effect, or another doubt; inactive means no such curve, though single readings can be large; an effect the other way counts as inactive or inconclusive.
SMILES,AMA1-RON2 inh,TbPYK inhibitor,RE007 growth inh,LmPK inhibitor,Sm TGR block
CC(=O)c1ccc(NC(=S)NCCc2ccc(S(N)(=O)=O)cc2)cc1,–,–,–,–,40µM
COc1ccc(-c2nc(CSCC(=O)NCc3ccc4c(c3)OCO4)c(C)o2)cc1OC,–,–,–,–,?
Cc1nnc2c(N3CCN(c4ccc(F)cc4)CC3)nc3ccc(C(=O)c4ccccc4)cc3n12,·,–[15.4 µM],·,·,–
O=C1NC(=S)S/C1=C\c1ccc(SCc2ccco2)o1,?,?,–,?,1.26µM
COC(=O)C1=C(C(=O)OC)[C@@H]2N(C)c3ccc(OC)cc3[C@@]23C[C@@H](C(=O)OC)N(S(=O)(=O)c2ccc(C#N)cc2)C3=N1,·,·,·,–[11.5 µM],·
COc1ccc(OC)c(NC(=O)c2nc(S(=O)(=O)Cc3ccc(F)cc3)ncc2Cl)c1,·,–,·,·,3.2µM
Nc1cc(=O)nc(SCC(=O)Nc2ccc(F)cc2)n1-c1ccc(Cl)cc1,·,–,·,·,–
C/C=C/C=C\C(=O)Nc1cccc(C2=NOC3(C2)C[C@H](C(N)=O)N(C(=O)/C=C/C)C3)c1 (stereo partly drawn),?,–,–,–,2.82µM
Cc1cc2oc(C(=O)N(Cc3ccco3)C3CCS(=O)(=O)C3)cc(=O)c2cc1Cl (stereo not drawn),–,–,–,–,50µM
COc1cccc(CNC(=O)C2=C(C)C(=O)OC23CCN(C(C)=O)CC3)c1OC,·,–[15.4 µM],·,·,–
Cc1ccc(CNC(=O)C2CCN(S(=O)(=O)c3cccs3)CC2)o1,–,?,–,–,5.6µM
CCOc1cc(Cn2c(-c3ccc(O)c(OCC)c3)nc3ccccc32)ccc1O,·,–,·,·,–
COc1cc2c(cc1C1C(C#N)=C(N)OC3=C1C(=O)CC(C)(C)C3)OCO2 (stereo not drawn),–,–,–,–,89µM
Cn1cncc1C#Cc1ccc2cc(CCCO)oc(=O)c2c1,–,–,–,·,–
Cn1cc(S(=O)(=O)N2CCc3ccccc32)cc1C(=O)Nc1ccc(C(F)(F)F)cc1,·,–,·,·,–
Cc1ccc(C2C(C(=O)c3sc(C)nc3C)=C(O)C(=O)N2CCN2CCOCC2)o1 (stereo not drawn),–,–,–,–,39.8µM
CCCOc1ccc(/C=C/C(=O)Nc2ccc([N+](=O)[O-])cc2)cc1,–,–,–,–,–
COc1cc(-c2nc(CN(C)C(C)c3ccncn3)c(C)o2)ccc1F (stereo not drawn),–,–,–,–,32µM
Cc1ccc(SCCNC(=O)CN(c2ccccc2)S(=O)(=O)N(C)C)cc1,·,–,·,·,–
COc1ccc2c(c1)CC/C(=C/c1ccco1)C2=O,?,–,–,?,–
Cc1cc(Cl)ccc1OCCCC(=O)N1CCN(C(=O)c2ccco2)CC1,–,–,–,–,50µM
CN(Cc1ccccc1)C(=O)c1ccccc1C(=O)OCC(=O)N(Cc1ccccc1)C(C)(C)C,–,–,–,·,·
Oc1c(C(c2ccccc2)N2CCC3(CC2)OCCO3)sc2nc(-c3ccco3)nn12 (stereo not drawn),·,–,·,·,–
C/C=C\C=C\C(=O)N1CC2(CC(c3cccc(NC(=O)CC)c3)=NO2)C[C@H]1C(N)=O (stereo partly drawn),–,–,–,–,2.51µM
O=C(OCn1ncc(Cl)c(Cl)c1=O)c1ccc(F)cc1,·,·,·,–,7.1µM
SMILES,AMA1-RON2 inh,TbPYK inhibitor,RE007 growth inh,LmPK inhibitor,Sm TGR block
COc1ccc(C(=O)Nc2ccc(-c3ccc(C)o3)cc2)cc1S(=O)(=O)N1CCOCC1,–,–,–,–,50.1µM
COC(=O)C1=C(C)NC(=O)NC1c1ccc(-c2ccc(F)cc2)o1 (stereo not drawn),–,–,–,–,14µM
CC1=C(C(=O)Nc2cccnc2)C(c2ccc(F)cc2)n2nc(-c3cccc(C)c3)nc2N1 (stereo not drawn),·,–,·,·,–
CCC(C)(C)c1ccc(OCCCC[n+]2cccc(C)c2C)c(C(C)(C)CC)c1,–,–,28.2µM,–,–
CCS(=O)(=O)c1ncc(Cl)c(C(=O)Nc2ccccc2OC)n1,–,–,–,–,–
CCN1C(=O)CC(c2ccco2)Sc2ccccc21 (stereo not drawn),–,–,–,–,25.1µM
C=C1CCN(C(Cc2ccccc2)C(=O)OC)S(=O)(=O)c2ccc(F)cc21 (stereo not drawn),–,–,–,–,22µM
N#CC(C#N)=Cc1ccc(NC(=O)c2ccc(Br)cc2)cc1,–,–,–,–,2.5µM
O=C(O)c1ccc(S(=O)(=O)Nc2ccc3c(c2)OCCO3)cc1,–,–,–,–,32µM
Cc1ccc(C(=O)C2=C(O)C(=O)N(CCN3CCOCC3)C2c2ccccn2)o1 (stereo not drawn),·,·,·,–,44.7µM
NS(=O)(=O)c1ccc(CCNC(=O)c2ccc[nH]c2=S)cc1,–,–,8.9µM,–,–
